# Screening results as filed in PubChem.
# Apoferritin bind: qHTS Assay for Identification of Novel General Anesthetics | Ferritin light chain (Equus caballus), P02791 | apoferritin/1-aminoanthracene competitive binding, fluorescence | Potency, µM (top dose mostly 77.5 µM), for the others: at the highest dose activity change, negative = displacement, usual class: inhibitors | 350,000 compounds, 0.074% hits; further: on the % scale 0 is the no-effect control and ±100 the full control effect; nearly all actives have a fitted effect of over 20% in size
# Target sequence (P02791 2-175 limits assumed): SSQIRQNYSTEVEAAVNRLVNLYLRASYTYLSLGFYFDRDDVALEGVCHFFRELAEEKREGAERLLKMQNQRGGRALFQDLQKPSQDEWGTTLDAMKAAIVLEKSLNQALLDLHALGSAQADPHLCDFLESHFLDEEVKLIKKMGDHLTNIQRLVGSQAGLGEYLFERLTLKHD
#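 10 uM apoferritin + 50% sat. 1-AMA, PBS; cpd 10 min RT; Ex380/Em535 endpoint; normalized to free probe vs complex; 4-param Hill fit; propofol titration as pos. ctrl.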
# HepG2 tox: qHTS for Inhibitors of TGF-b: Cytotox Counterscreen; 410,000 compounds, 0.76% hits; Potency, µM (top dose mostly 46.1 µM), inactives show at the highest dose activity change, negative = cytotoxicity, actives largely listed as cytotoxic; HepG2 CAGA-GFP viability, ATP luminescence, 18 h
#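 HepG2 CAGA-GFP cells (1000/well, DMEM with 1% FBS) received compound, then TGF-beta at 500 pg/mL final, and were incubated 18 hours at 37 degrees C. Viability was read by CellTiter-Glo luminescence. Media-only wells were set as complete cell-killing and DMSO as no toxicity.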
# ATXN2 expr inh: Primary qHTS for Inhibitors of ATXN expression | HEK-293 ATXN2-luciferase reporter, luminescence, 24 h | Potency, µM (doses to about 57 µM), inactives show at the highest dose activity change, negative = inhibition, usual class: inhibitors | 360,000 compounds, 0.72% hits | AID 1745845, 2022; further: on the % scale 0 is the no-effect control and ±100 the full control effect; nearly all actives have a fitted effect of over 55% in size
#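 ATXN2-luciferase reporter cells (luciferase flanked by upstream and downstream ATXN2 gene portions) were treated 24 h at 37 °C with compounds at up to 57 uM. SteadyGlo luminescence gave expression; GF-AFC fluorescence gave viability.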
# S2 tox: Viability Counterscreen for Primary qHTS for Inhibitors of ATXN expression. S2 cells (HEK-293 line with an ATXN2-luciferase reporter) viability, CellTiter-Fluor protease fluorescence, 24 h. Potency, µM (top dose mostly 56.7 µM), hits mostly cytotoxic. 400,000 compounds, 0.49% hits; further: nearly all actives have a fitted effect of over 40% in size
# TGFb inhibitor: qHTS for Inhibitors of TGF-b | HepG2 CAGA-GFP TGF-b/SMAD3 reporter, GFP fluorescence, 18 h; TGF-beta stimulated, 500 pg/mL final | Potency, µM (series often up to 46.1 µM), for inactives: at the top dose activity, negative = inhibition, hits mostly inhibitors | 410,000 compounds, 1.2% hits | AID 588855, 2011; further: on the % scale 0 is the no-effect control and ±100 the full control effect; nearly all actives have a fitted effect of over 65% in size
#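 Smad-responsive CAGA-GFP expression was quantified in HEPG2 cells exposed to compounds and 500 pg/mL final TGF-beta for 18 h at 37 degrees C; unstimulated wells defined full inhibition.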
# * hit, by the source's call; i = inactive; ? = inconclusive; . = no result given; [ ] = dose if it differs, or a comment. Shown are actives, neighbours in structure and some others; about 2.4% of the full set was active somewhere. The call rests on the fitted dose curve; in most records, active means well fitted curve in the direction sought with a large enough effect; inconclusive means small, poorly fitted or top-dose-only effect, or another doubt; inactive means no such curve, though single readings can be large; an effect the other way counts as inactive or inconclusive. Potency means the concentration at half of the fitted maximal effect.
SMILES,Apoferritin bind,HepG2 tox,ATXN2 expr inh,S2 tox,TGFb inhibitor
O=C(Nc1cccc(Br)c1)c1cc(S(=O)(=O)N2CCCCC2)c[nH]1,-14%,-2%,.,.,28%
CC(=O)/C=C/n1c(=S)oc2ccccc21,3%,16µM*,?,.,6.3µM*
COc1ccc(C(=O)CCN(C)C)c2ccccc12,.,-103%,.,.,6.3µM*
CCCCc1ccc(NC(=S)NCc2cccc(OC)c2)cc1,?,-17%,-17%,i,?
CCOC(=O)/C=C1\NC(=O)C(C)S1 (stereo not drawn),-3%,4%,0%,i,12%
Cc1nnc(N/N=C/c2cc(C)n(-c3ccc(F)cc3)c2C)n1N,-1%,-104%,1%,i,14µM*
CN(C)c1ccc(CN2CCC(C(=O)NC(c3ccc(F)cc3)c3ccc4ccccc4n3)CC2)cc1 (stereo not drawn),.,-84%,?,?,?
CC(C)(C)OC(=O)NCCCC[C@H](NC(=O)c1[nH]cnc1C(=O)Nc1ccc(Cl)cc1)C(=O)OC(C)(C)C,-13%,-35%,?,?,14µM*
Cc1cccc(Oc2ccc(NC(=O)c3ccccc3C(=O)O)cc2)c1C,?,-11%,4%,i,3%
COc1cccc(C2(CC(=O)N3CCCCC3CO)CC(=O)N(C)C2=O)c1 (stereo not drawn),.,.,.,i,.
O=c1c2c([N+](=O)[O-])cc([N+](=O)[O-])cc2sn1Cc1ccccc1,-7%,16µM*,?,?,?
COc1cccc(/C=N/Nc2nc(C)cc(=O)[nH]2)c1OC,-17%,-24%,8%,i,1%
Cc1ccc(NC(=O)COC(=O)CSC(=S)N2CCOCC2)cc1C,5.6µM*,-1%,-3%,i,-7%
CCn1cc(C(=O)NCCC(=O)NC(C)C)c(=O)c2cc3c(cc21)OCO3,-3%,9%,7%,i,0%
NC(=O)c1ccsc1NC(=O)CSc1n[nH]c(N)n1,.,5%,-12%,i,-21%
COc1ccc(C(=O)COC(=O)CCS(=O)(=O)c2ccc(C)cc2)c(OC)c1,.,-2%,-14%,i,0%
COc1cccc(C2C3=C(N=c4s/c(=C\c5ccc(O)cc5)c(=O)n42)c2ccccc2CC3)c1OC (stereo not drawn),3%,1%,6%,i,24%
CN(C)CCCN(C(=O)/C=C/c1cccs1)c1nc2c(F)cccc2s1,-16%,13µM*,?,?,18µM*
O=C1N[C@@H](Cc2ccccc2)COC(=O)[C@@H](Cc2ccc(F)cc2)CC/C=C/C[C@H]1CC(=O)N(CCO)Cc1ccccc1,.,-17%,?,22µM*,?
CC1(Cc2ccc(C(F)(F)F)o2)C(=O)Nc2ccc(-c3cccc(C(F)(F)F)c3)cc21 (stereo not drawn),.,18µM*,?,i,14µM*
CC1(C(=O)Nc2cccc(C(F)(F)F)c2)Cc2ccccc2C(=O)O1 (stereo not drawn),16µM*,-4%,-14%,?,-21%
Cc1cc(C)nc(SCc2ccc(C(=O)N/N=C/c3cccc(O)c3O)cc2)n1,-17%,-17%,?,?,0%
Oc1cc(-c2nc3ccccc3s2)cc2c1OCCN(Cc1cccn1-c1ncccn1)C2,.,.,.,i,.
N#C/C(=C\c1ccc(OCc2ccc(C(=O)O)cc2)cc1)C(=O)N1CCOCC1,3%,-20%,8.9µM*,i,-14%
CCOC(=O)c1ccc(-c2ccc(/C=C(\C#N)c3nc4ccc(C)cc4[nH]3)o2)cc1,-3%,3.2µM*,.,.,.
SMILES,Apoferritin bind,HepG2 tox,ATXN2 expr inh,S2 tox,TGFb inhibitor
Cc1ccc(C(C[N+](=O)[O-])n2nc(C)cc2C)cc1 (stereo not drawn),-13%,7%,-7%,i,9%
NC(=Nc1nc(-c2ccccn2)cc2ccccc12)c1ccccn1,.,-60%,0.32µM*,?,-62%
OC[C@@H]1O[C@H](O)[C@H](O)[C@@H](O)[C@@H]1O,-8%,.,.,.,.
CN(C)CCOc1ccc(C(=C(CCCl)c2ccccc2)c2ccccc2)cc1,.,.,3%,.,.
COc1cccc(NC(=O)CNC(=O)c2ccccc2)c1,3%,0%,34%,i,12%
O=c1[nH]c(Sc2ccc([N+](=O)[O-])cc2[N+](=O)[O-])nc2ccccc12,.,11µM*,.,?,14µM*
CCOC(=O)c1cc([N+](=O)[O-])cc([N+](=O)[O-])c1Sc1ncnc2nc[nH]c12,.,-101%,?,.,13µM*
CCCCC(=O)NC(c1cccc([N+](=O)[O-])c1)c1c(OC(C)=O)ccc2ccccc12 (stereo not drawn),-15%,-35%,?,?,?
CC(C)=CCNc1ncnc2c1ncn2[C@@H]1O[C@H](CO)[C@@H](O)[C@H]1O,.,.,-24%,?,.
COc1cc(OC)cc(C2=Cc3ccc(OC)cc3C(CC(C)=O)N2c2ccc(C#CC3(N)CCCCC3)cc2)c1 (stereo not drawn),.,.,-16%,18µM*,.
CC(O)COCC1OC2OC3C(COCC(C)O)OC(OC4C(COCC(C)O)OC(OC5C(COCC(C)O)OC(OC6C(COCC(C)O)OC(OC7C(COCC(C)O)OC(OC8C(COCC(C)O)OC(OC1C(OCC(C)O)C2OCC(C)O)C(OCC(C)O)C8OCC(C)O)C(OCC(C)O)C7OCC(C)O)C(OCC(C)O)C6OCC(C)O)C(OCC(C)O)C5OCC(C)O)C(OCC(C)O)C4OCC(C)O)C(OCC(C)O)C3OCC(C)O (stereo not drawn),.,-7%,.,.,-11%
CC1CC=CC2C1C(=O)N(Cc1ccccc1)C2c1cccc([N+](=O)[O-])c1 (stereo not drawn),?,-2%,.,.,?
NC(c1ccccc1)c1csc(Nc2cc(Oc3ccccc3)ncn2)n1 (stereo not drawn),.,11µM*,0%,?,?
C=C(C)C1CC[C@]2(CO)CC[C@@]3(C)[C@H](CCC4[C@@]5(C)CCC(O)C(C)(C)C5CC[C@@]43C)C12 (stereo partly drawn),3%,.,.,.,.
CCN(CC)C(=O)[C@H]1C[C@H](CC(=O)NCC23CC4CC(CC(C4)C2)C3)C(=O)N2CCc3c([nH]c4ccc(Cl)cc34)[C@]12C,.,-92%,?,?,13µM*
